# Results filed as inconclusive are left out. Calls of active or inactive are those of the source. How the source made its calls: active means hit-call score of the fitted dose curve at least 0.9, where 1 is the maximum; inconclusive means response in the unintended direction; inactive means score below 0.9.
# Columns and labels:
# [1] = target: Adenosine receptor A1 (Bos taurus) (UniProt P28190); assay: NVS_GPCR_bAdoR_NonSelective: NovaScreen (NVS) G Protein-Coupled Receptor Assay for bovine Adenosine Receptor (AdoR), Non-selective Binding (AID 2283244)
# Method in brief: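 Bovine striatal membranes, radioligand displacement binding, 1 h after dosing, filter-based scintillation counting. Screened in duplicate at 25 uM, then concentration-response up to 50 uM; loss of specific binding relative to DMSO.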
# [2] = target: rat Constitutive Nitric Oxide Synthase (CNOS), Nos1 (gene 24598) (UniProt P29476); assay: NVS_ENZ_rCNOS: NovaScreen (NVS) Enzymatic Assay for rat Constitutive Nitric Oxide Synthase (CNOS) (AID 2283236)
# Method in brief: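 Enzyme activity in rat brain membrane preparation, read 1 h after dosing by filter-based radiometric scintillation counting. Primary screen in duplicate at 25 uM; actives (e.g., ≥30% inhibition) then run in concentration-response up to 50 uM.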
# [3] = tested on: bovine Histamine 1 Receptor (H1), gene 281231; assay: NVS_GPCR_bH1: NovaScreen (NVS) G Protein-Coupled Receptor Assay for bovine Histamine 1 Receptor (H1) (AID 2283246)
# Method in brief: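 Radioligand displacement on bovine cerebellar membranes, 1 h after dosing, filter-based scintillation read-out; loss of signal vs DMSO. Duplicate single-concentration screen at 25 uM, then concentration-response up to 50 uM for hits.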
# [4] = tested on: guinea pig Leukotriene B4 Receptor (LTB4), gene 100379538; assay: NVS_GPCR_gLTB4: NovaScreen (NVS) G Protein-Coupled Receptor Assay for guinea pig Leukotriene B4 Receptor (LTB4) (AID 2283247)
# Method in brief: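 Radioligand displacement on guinea pig spleen membranes, filter-based scintillation counting 2 h after dosing. Primary duplicate single point at 25 uM; hits over threshold (e.g. 30% inhibition) run in concentration-response up to 50 uM, DMSO baseline.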
# [5] = target: human Serotonin, 5-Hydroxytryptamine Receptor 2A (5HT2A), HTR2A (gene 3356) (UniProt P28223); assay: NVS_GPCR_h5HT2A: NovaScreen (NVS) G Protein-Coupled Receptor Assay for human Serotonin, 5-Hydroxytryptamine Receptor 2A (5HT2A) (AID 2283249)
# Method in brief: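 Human cortex membranes, cell-free radioligand binding; filter-based scintillation read 1.5 h after dosing. Duplicate screen at 25 uM first; displacement of specific binding (loss of signal) versus DMSO.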
# [6] = NVS_GPCR_bNPY_NonSelective: NovaScreen (NVS) G Protein-Coupled Receptor Assay for bovine Neuropeptide Y (NPY) Receptor, Non-selective Binding (AID 2283245)
# Method: NVS_GPCR_bNPY_NonSelective is a biochemical, single-readout assay that uses extracted gene-proteins from Bovine hippocampal membranes in a tissue-based cell-free assay. Measurements were taken 1 hour after chemical dosing in a 96-well plate.NVS_GPCR_bNPY_NonSelective is one of one assay component(s) measured or calculated from the NVS_GPCR_bNPY_NonSelective assay. It is designed to make measurements of radioligand binding, a form of binding reporter, as detected with scintillation counting signals by Filter-based radiodetection technology.Data from the assay component NVS_GPCR_bNPY_NonSelective was analyzed into 1 assay endpoint. This assay endpoint, NVS_GPCR_bNPY_NonSelective, was analyzed in the positive analysis fitting direction relative to DMSO as the negative control and baseline of activity. Using a type of binding reporter, loss-of-signal activity can be used to understand changes in the binding as they relate to the gene NPY. Furthermore, this assay endpoint can be referred to as a primary readout, because the performed assay has only produced 1 assay endpoint. To generalize the intended target to other relatable targets, this assay endpoint is annotated to the gpcr intended target family, where the subfamily is rhodopsin-like receptor.
# Binding assays used specific radioligands (tritiated, iodinated) with non-radioactive competitive displacement ligands in agonist or antagonist protocols (as indicated) and various reference compounds and inhibitors to titrate specific binding to receptors and transporters. Most enzyme assays (CYPs, kinases, phosphatases, proteases, HDACs) used recombinant protein and specific substrates (fluorescence mostly, some colorimetric and radioactive) and inhibitors, followed by a biochemical separation of substrate and product. All assays for the biochemical HTS were initially run in duplicate at a single concentration (10 uM for CYP450 assays and 25 uM for all others). […]
# [7] = tested on: bovine Angiotensin II Receptor Type 2 (AT2), gene 407157; assay: NVS_GPCR_bAT2: NovaScreen (NVS) G Protein-Coupled Receptor Assay for bovine Angiotensin II Receptor Type 2 (AT2) (AID 2283240)
# Method in brief: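 Radioligand displacement on bovine cerebellar membranes, 1 hour incubation, filter-based scintillation counting; loss of signal vs DMSO. Duplicate single-point screen at 25 uM, then concentration-response to 50 uM maximum.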
# [8] = target: guinea pig Leukotriene D4 Receptor (LTD4), CYSLTR1 (gene 100135514) (UniProt Q2NNR5); assay: NVS_GPCR_gLTD4: NovaScreen (NVS) G Protein-Coupled Receptor Assay for guinea pig Leukotriene D4 Receptor (LTD4) (AID 2283248)
# Method in brief: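 Radioligand displacement on guinea pig lung membranes, 1 h incubation, filtration and scintillation counting; DMSO as negative control. Duplicate 25 uM primary screen, then singleton concentration-response up to 50 uM.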
# [9] = target: rat Catechol-O-Methyl Transferase (COMT), Comt (gene 24267) (UniProt P22734); assay: NVS_ENZ_rCOMT: NovaScreen (NVS) Enzymatic Assay for rat Catechol-O-Methyl Transferase (COMT) (AID 2283235)
# Method in brief: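 Cell-free enzyme activity with protein extracted from rat dorsal striatum, measured by HPLC with absorbance detection. Compounds screened at 25 uM in duplicate; actives then run in concentration-response up to 50 uM, loss of signal versus DMSO.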
# [10] = target: bovine Dopamine Receptor (DR), Non-selective Binding, DRD1 (gene 281125) (UniProt Q95136); assay: NVS_GPCR_bDR_NonSelective: NovaScreen (NVS) G Protein-Coupled Receptor Assay for bovine Dopamine Receptor (DR), Non-selective Binding (AID 2283241)
# Method in brief: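 Bovine striatal membranes; radioligand displacement read by filtration and scintillation counting 1 h after dosing, loss of signal vs DMSO. Screened in duplicate at 25 uM, then concentration-response for hits.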
# guinea pig Leukotriene D4 Receptor (LTD4), CYSLTR1 (gene 100135514), sequence (Q2NNR5 whole entry, looked up): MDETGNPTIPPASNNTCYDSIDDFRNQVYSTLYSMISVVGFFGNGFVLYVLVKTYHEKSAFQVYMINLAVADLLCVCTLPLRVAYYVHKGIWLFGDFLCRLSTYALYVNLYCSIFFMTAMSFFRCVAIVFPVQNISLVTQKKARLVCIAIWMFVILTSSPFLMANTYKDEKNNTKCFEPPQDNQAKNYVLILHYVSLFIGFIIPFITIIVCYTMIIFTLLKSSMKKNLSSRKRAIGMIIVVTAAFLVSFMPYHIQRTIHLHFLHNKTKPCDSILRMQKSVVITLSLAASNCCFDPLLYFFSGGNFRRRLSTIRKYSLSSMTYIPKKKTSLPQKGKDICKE
# human Serotonin, 5-Hydroxytryptamine Receptor 2A (5HT2A), HTR2A (gene 3356), sequence (P28223 whole entry, looked up): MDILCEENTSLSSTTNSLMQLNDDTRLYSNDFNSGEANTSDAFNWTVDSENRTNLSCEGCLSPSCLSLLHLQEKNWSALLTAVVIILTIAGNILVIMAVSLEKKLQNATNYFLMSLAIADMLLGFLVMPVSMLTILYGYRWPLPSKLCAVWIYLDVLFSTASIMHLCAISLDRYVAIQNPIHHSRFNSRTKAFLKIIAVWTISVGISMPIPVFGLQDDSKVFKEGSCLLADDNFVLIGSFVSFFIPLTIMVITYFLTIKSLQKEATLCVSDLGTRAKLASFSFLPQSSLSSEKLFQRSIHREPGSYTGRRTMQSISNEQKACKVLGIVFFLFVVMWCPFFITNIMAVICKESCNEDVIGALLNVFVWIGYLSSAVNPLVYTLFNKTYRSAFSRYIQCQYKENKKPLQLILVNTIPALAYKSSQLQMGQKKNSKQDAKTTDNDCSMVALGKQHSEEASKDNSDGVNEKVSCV
# Adenosine receptor A1 (Bos taurus), sequence (P28190 whole entry, looked up): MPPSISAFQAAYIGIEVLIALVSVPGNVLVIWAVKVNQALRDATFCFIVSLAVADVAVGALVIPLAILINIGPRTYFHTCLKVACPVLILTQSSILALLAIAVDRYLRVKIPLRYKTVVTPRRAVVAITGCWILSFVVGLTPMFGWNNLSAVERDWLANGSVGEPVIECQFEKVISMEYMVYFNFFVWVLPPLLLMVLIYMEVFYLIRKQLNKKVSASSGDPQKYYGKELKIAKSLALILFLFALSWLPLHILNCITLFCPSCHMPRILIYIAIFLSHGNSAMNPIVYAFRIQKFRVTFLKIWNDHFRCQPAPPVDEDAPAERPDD
# rat Constitutive Nitric Oxide Synthase (CNOS), Nos1 (gene 24598), sequence (P29476 whole entry, looked up): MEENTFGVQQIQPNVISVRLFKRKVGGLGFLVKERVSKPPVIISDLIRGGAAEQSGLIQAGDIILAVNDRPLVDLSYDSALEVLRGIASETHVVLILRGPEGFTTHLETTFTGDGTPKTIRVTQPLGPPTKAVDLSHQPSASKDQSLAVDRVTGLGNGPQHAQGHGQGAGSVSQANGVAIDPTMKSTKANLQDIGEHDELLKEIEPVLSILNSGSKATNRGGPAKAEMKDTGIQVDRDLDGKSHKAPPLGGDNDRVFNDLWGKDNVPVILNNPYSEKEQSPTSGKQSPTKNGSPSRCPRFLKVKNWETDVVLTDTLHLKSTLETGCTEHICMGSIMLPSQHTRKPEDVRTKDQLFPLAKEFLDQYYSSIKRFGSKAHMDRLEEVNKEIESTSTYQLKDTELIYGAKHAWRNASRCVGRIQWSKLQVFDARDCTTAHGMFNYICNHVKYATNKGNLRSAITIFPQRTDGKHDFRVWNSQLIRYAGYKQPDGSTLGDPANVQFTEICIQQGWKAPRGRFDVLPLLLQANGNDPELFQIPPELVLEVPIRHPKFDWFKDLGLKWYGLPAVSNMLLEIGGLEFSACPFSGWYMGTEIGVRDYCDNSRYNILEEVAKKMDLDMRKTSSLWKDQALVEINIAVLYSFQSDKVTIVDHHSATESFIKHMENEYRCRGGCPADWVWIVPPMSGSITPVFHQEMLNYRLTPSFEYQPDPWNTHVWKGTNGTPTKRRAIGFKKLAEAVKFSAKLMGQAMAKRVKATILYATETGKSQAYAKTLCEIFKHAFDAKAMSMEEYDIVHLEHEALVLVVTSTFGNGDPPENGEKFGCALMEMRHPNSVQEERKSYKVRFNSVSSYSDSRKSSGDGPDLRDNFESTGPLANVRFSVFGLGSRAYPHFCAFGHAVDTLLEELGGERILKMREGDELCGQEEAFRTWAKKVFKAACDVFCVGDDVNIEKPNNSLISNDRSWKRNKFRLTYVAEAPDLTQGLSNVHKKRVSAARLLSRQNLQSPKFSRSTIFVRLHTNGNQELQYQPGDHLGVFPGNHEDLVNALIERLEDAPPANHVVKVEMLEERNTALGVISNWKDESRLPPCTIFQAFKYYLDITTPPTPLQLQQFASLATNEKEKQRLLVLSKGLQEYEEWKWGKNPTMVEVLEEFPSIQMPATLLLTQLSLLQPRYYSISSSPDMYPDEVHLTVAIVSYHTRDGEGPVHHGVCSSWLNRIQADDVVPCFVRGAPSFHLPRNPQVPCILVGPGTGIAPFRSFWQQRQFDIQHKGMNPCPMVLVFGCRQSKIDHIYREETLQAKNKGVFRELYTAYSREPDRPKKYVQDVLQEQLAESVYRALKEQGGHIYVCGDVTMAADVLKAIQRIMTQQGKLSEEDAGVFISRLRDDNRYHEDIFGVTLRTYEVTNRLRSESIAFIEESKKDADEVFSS
# rat Catechol-O-Methyl Transferase (COMT), Comt (gene 24267), sequence (P22734 whole entry, looked up): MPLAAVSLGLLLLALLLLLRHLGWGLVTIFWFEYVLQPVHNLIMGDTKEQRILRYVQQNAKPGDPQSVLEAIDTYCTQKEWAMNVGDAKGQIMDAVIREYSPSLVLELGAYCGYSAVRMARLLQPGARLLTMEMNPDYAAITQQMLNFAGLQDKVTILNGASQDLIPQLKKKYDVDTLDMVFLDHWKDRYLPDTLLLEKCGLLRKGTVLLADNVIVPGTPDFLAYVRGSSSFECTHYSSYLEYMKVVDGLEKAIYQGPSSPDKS
# bovine Dopamine Receptor (DR), Non-selective Binding, DRD1 (gene 281125), sequence (Q95136 whole entry, looked up): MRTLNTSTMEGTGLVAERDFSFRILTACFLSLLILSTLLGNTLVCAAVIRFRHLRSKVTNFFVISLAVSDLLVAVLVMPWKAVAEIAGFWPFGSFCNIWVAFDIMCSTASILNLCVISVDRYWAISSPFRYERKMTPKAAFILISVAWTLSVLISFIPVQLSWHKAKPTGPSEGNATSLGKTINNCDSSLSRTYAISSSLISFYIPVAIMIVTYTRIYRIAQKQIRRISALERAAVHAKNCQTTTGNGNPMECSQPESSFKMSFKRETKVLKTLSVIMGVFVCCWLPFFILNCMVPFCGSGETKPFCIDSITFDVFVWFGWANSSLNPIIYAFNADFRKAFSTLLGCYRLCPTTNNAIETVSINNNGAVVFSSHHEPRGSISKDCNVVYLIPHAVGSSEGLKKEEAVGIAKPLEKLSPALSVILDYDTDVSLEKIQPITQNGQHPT
structure (smiles),measurement,setting,value
Oc1ccc2ccccc2c1N=Nc1ccccc1,AC50,[1],25 µM (active)
Cc1cc(=O)[nH]c(=S)[nH]1,AC50,[2],6.64 µM (active)
Cc1ccc(C(C)C)c(O)c1,outcome,[3],inactive
CNC(=O)[C@H]1O[C@@H](n2cnc3c(NCc4cc(Cl)ccc4OCc4cc(C)no4)ncnc32)[C@H](O)[C@@H]1N,AC50,[4],25 µM (active)
Oc1ccc2c(c1)OC[C@@H](N1CCC(O)(c3ccc(F)cc3)CC1)[C@H]2O,outcome,[5],inactive
Cc1ccc(N(C)C)cc1,outcome,[1],inactive
COc1ccc(S(=O)(=O)N2C(=O)[C@@](c3ccccc3OC)(N3C[C@H](O)C[C@H]3C(=O)N(C)C)c3cc(Cl)ccc32)c(OC)c1,outcome,[6],inactive
C=CCc1ccc(O)c(OC)c1,outcome,[4],inactive
Nc1ccccc1N,AC50,[1],9.16 µM (active)
Cc1oc(-c2ccccc2)nc1CCOc1cccc2c1ccn2CCC(=O)O,AC50,[4],4.96 µM (active)
CCOc1ccc2c(c1)C(C)=CC(C)(C)N2,outcome,[2],inactive
CCCCC(CC)COC(=O)CC(C(=O)OCC(CC)CCCC)S(=O)(=O)O (stereo unspecified),outcome,[2],inactive
same,AC50,[7],19.1 µM (active)
same,AC50,[4],6.15 µM (active)
same,AC50,[8],16.1 µM (active)
same,outcome,[5],inactive
COc1cc(-c2nc(NC(=O)c3cc4cc(C)cc(C)c4n3CC(=O)O)sc2CCC2CCCCC2)c(OC)cc1Cl,AC50,[7],29.4 µM (active)
same,outcome,[8],inactive
O=c1c(O)c(-c2ccc(O)c(O)c2)oc2cc(O)cc(O)c12,AC50,[9],12.4 µM (active)
same,AC50,[1],0.89 µM (active)
CC(C)c1ccc(C(=O)N=C(N)N)cc1S(C)(=O)=O,outcome,[2],inactive
CCCCCCOCCO,outcome,[6],inactive
C1CCC(SSC2CCCCC2)CC1,outcome,[10],inactive
CC1=C(/C=C/C(C)=C/C=C/C(C)=C/CO)C(C)(C)CCC1,outcome,[9],inactive
CCCCCCCC=O,AC50,[8],0.613 µM (active)
COc1cc(C=O)ccc1O,outcome,[2],inactive
COc1ccc(C)cc1N,AC50,[2],7.8 µM (active)
NC(=O)Cn1c(=O)cc(CCN2CCN(c3nccc4sccc34)CC2)c2ccc(F)cc21,AC50,[10],1.26 µM (active)
same,AC50,[3],777 nM (active)
same,AC50,[5],2.29 nM (active)
Nc1ccc2c(c1)C(=O)c1ccccc1C2=O,outcome,[2],inactive
same,AC50,[1],25 µM (active)
same,outcome,[3],inactive
COc1cc(S(=O)(=O)O)c(C)cc1N=Nc1c(O)ccc2cc(S(=O)(=O)O)ccc12,outcome,[2],inactive
same,outcome,[1],inactive
same,outcome,[4],inactive
CCCCCCCCCCCC(=O)OC,outcome,[6],inactive
CCc1c(C(=O)NN2CCCCC2)nn(-c2ccc(Cl)cc2Cl)c1-c1ccc(Br)cc1,outcome,[1],inactive
COCCOC[C@H](CC1(C(=O)NC2CCC(C(=O)O)CC2)CCCC1)C(=O)Oc1ccc2c(c1)CCC2 (stereo partly specified),outcome,[4],inactive
C[C@]12C=CC(=O)C=C1CC[C@@H]1[C@@H]2C(=O)C[C@@]2(C)[C@H]1CC[C@]2(O)C(=O)CO,outcome,[3],inactive
FC(F)(F)C(F)(F)C(F)(F)C(F)(F)C(F)(F)C(F)(F)CCI,outcome,[2],inactive

# Reference: PubChem BioAssay (EPA / NIEHS)
